Most compounds without a hit are left out; they make up all but 4.2% or so of the library.
RecA splice inh = inhibitors of M. tuberculosis RecA intein splicing; 290,000 tested, 0.75% active; cell-free RecA intein splicing, fluorescence; P9WHJ3; AID 2221; inhibition, % (test concentration not listed); in the data active = inhibition above about 30%;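 also: 0% = vehicle wells and 100% = reference inhibitor control wells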
Target sequence (P9WHJ3 whole entry, looked up, canonical isoform): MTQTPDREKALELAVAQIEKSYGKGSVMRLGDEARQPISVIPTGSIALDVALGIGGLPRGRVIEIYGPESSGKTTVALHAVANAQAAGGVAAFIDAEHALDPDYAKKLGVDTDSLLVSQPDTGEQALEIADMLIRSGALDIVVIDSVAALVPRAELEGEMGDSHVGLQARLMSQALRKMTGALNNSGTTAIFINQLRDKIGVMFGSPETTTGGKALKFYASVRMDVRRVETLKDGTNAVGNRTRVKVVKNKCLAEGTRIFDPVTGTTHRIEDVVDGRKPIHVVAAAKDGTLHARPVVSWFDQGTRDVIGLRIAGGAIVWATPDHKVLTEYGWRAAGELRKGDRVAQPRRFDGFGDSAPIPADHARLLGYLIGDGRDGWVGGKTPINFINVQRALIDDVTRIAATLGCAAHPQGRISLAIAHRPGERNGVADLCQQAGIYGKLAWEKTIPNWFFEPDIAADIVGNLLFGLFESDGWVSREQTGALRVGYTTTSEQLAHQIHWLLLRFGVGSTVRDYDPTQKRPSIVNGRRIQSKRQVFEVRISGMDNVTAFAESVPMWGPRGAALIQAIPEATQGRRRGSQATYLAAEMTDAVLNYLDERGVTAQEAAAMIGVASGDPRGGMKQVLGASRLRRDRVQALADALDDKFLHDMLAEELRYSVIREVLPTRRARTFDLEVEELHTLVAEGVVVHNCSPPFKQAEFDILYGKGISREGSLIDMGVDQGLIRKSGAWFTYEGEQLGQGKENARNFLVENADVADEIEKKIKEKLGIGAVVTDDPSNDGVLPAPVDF
GDH-TPI counter-1 = inhibits GDH-TPI coupling enzymes, artifact for Mtb FBA screen; GDH-TPI coupled enzyme counterscreen, NADH absorbance; inhibition, % at 4.8 µM; 360,000 tested, 1.2% active; AID 588335; in the data active = inhibition above about 30%;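 also: 0% = DMSO wells and 100% = wells lacking the enzyme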
Mtb FBA inh = Mtb fructose-bisphosphate aldolase inhibition; inhibition, % at 1 µM; 360,000 tested, 2.3% active; purified M. tuberculosis FBA, fluorescence read-out; P9WQA3;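 also: 0% = vehicle and 100% = reference inhibitor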
CCHF vOTU inh = CCHFV vOTU protease inhibition; 370,000 tested, 0.55% active; Pep-AMC fluorescence; inhibition, % at 11.5 µM; in the data active = inhibition above about 30%; also: 0% = vehicle wells with enzyme and 100% = no enzyme wells
Mtb FBA inh conf = confirmation of M. tuberculosis fructose-bisphosphate aldolase inhibitors | shares compounds with Mtb FBA inh | purified M. tuberculosis FBA, fluorescence read-out | inhibition, % at 1 µM | 5,600 tested, 78% active | AID 651616;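 also: 0% = vehicle wells and 100% = reference inhibitor wells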
GDH-TPI counter-2 = counter-screen for M. tuberculosis FBA inhibitors: GDH-TPI coupled enzyme inhibition. 5,600 tested, 81% active. GDH-TPI coupled enzyme counterscreen, fluorescence. shares compounds with Mtb FBA inh. inhibition, % at 1 µM; in the data active = inhibition above about 10%
Active calls of the source: *. Rule as the data show it, unless noted: active = inhibition above about 27%; inactive = the rest.

How did COc1ccccc1N1C(=O)c2ccccc2NC1c1cc(OC)c(OC)c(OC)c1 (stereo not given) do in these assays?
RecA splice inh: -7; GDH-TPI counter-1: 15; Mtb FBA inh: 55*; CCHF vOTU inh: -88; Mtb FBA inh conf: 96*; GDH-TPI counter-2: 65*

Results for CN(C)CCCNC(=O)N1c2ccccc2Sc2ccccc21 ?
GDH-TPI counter-1: -14; Mtb FBA inh: 59*; CCHF vOTU inh: -15; Mtb FBA inh conf: active; GDH-TPI counter-2: active

Results for Cc1cc(-n2cnnn2)cc(C)c1S(=O)(=O)N(C)c1ccccc1 ?
GDH-TPI counter-1: 0; Mtb FBA inh: 0; CCHF vOTU inh: 5

Results for Nc1ccc2oc(-c3cccc4ccccc34)nc2c1 ?
RecA splice inh: -3; GDH-TPI counter-1: 13; Mtb FBA inh: 6; CCHF vOTU inh: 8

How did C=Cc1ccc(C(=O)Nc2nnc(-c3cccnc3)s2)cc1 do in these assays?
CCHF vOTU inh: 2

What do the screens show for `CC(=O)N1C[C@H]2CON(C)[C@H]2C[C@H]1c1ccc(-c2cccnc2)cc1`?
GDH-TPI counter-1: 4; Mtb FBA inh: 0; CCHF vOTU inh: 14

How did COCCCNC(=O)c1ccccc1Oc1ccccc1 do in these assays?
RecA splice inh: 3; GDH-TPI counter-1: 0; Mtb FBA inh: -1; CCHF vOTU inh: 11

What do the screens show for `O=C(O)c1ccc2nc(-c3ccccc3)c(-c3ccccc3)nc2c1`?
RecA splice inh: -1; GDH-TPI counter-1: 12; Mtb FBA inh: 30*; CCHF vOTU inh: -10; Mtb FBA inh conf: 59*; GDH-TPI counter-2: 34*

What do the screens show for `O=[N+]([O-])c1ccccc1OCCN1CCOCC1`?
RecA splice inh: 1; GDH-TPI counter-1: -1; Mtb FBA inh: 0; CCHF vOTU inh: 3

What do the screens show for `CC(C)Cn1cc(C(=O)N2CCN(c3ccccn3)CC2)c2c3ccccc3n(C)c2c1=O`?
RecA splice inh: 6; GDH-TPI counter-1: 19; Mtb FBA inh: 9; CCHF vOTU inh: -17

Results for CC(=O)Nc1ccc(S(=O)(=O)NCCc2cn3nc(C)c(C)nc3n2)cc1 ?
RecA splice inh: -103; GDH-TPI counter-1: 5; Mtb FBA inh: 43*; CCHF vOTU inh: -45; Mtb FBA inh conf: 59*; GDH-TPI counter-2: 49*

What do the screens show for `CCOC(=O)C1CCN(C(=O)c2cn(CCOC)c(=O)c3c2c2ccccc2n3C)CC1`?
RecA splice inh: 0; GDH-TPI counter-1: 11; Mtb FBA inh: 46*; CCHF vOTU inh: -36; Mtb FBA inh conf: 84*; GDH-TPI counter-2: 68*

Results for CCc1nc(N2CCOCC2)c(C#N)c2c1CCCC2 ?
RecA splice inh: 4; GDH-TPI counter-1: 2; Mtb FBA inh: 38*; CCHF vOTU inh: -12; Mtb FBA inh conf: active; GDH-TPI counter-2: active

What do the screens show for `Cc1onc(-c2ccccc2Cl)c1C(=O)Nc1nnc(-c2ccc(Br)cc2)s1`?
RecA splice inh: 5; GDH-TPI counter-1: 37*; Mtb FBA inh: 92*; CCHF vOTU inh: -9; Mtb FBA inh conf: 119*; GDH-TPI counter-2: 99*

What do the screens show for `COC(=O)c1ccc(C)c(NC(=O)c2ccc(CN3CCc4ccccc4C3)cc2)c1`?
RecA splice inh: 0; GDH-TPI counter-1: -3; Mtb FBA inh: -5; CCHF vOTU inh: 0

Results for CCOc1nc(-c2ccc(OC)cc2)ccc1-c1noc(C)n1 ?
RecA splice inh: -5; GDH-TPI counter-1: 9; Mtb FBA inh: 76*; CCHF vOTU inh: -23; Mtb FBA inh conf: 92*; GDH-TPI counter-2: 78*

Results for COc1ccc(OC)c(C2C(C(=O)c3cccs3)=C(O)C(=O)N2CCN2CCOCC2)c1 (stereo not given) ?
RecA splice inh: 1; GDH-TPI counter-1: -5; Mtb FBA inh: 3; CCHF vOTU inh: -3

What do the screens show for `COc1ccccc1/C=C/C=N/NC(=O)Cc1cccn1C`?
RecA splice inh: 0; GDH-TPI counter-1: 51*; Mtb FBA inh: 78*; CCHF vOTU inh: 7; Mtb FBA inh conf: active; GDH-TPI counter-2: active

What do the screens show for `COc1ccc2[nH]c(C(=O)O)c(CCN3C(=O)c4ccc(C(=O)O)cc4C3=O)c2c1`?
RecA splice inh: -3; GDH-TPI counter-1: -4; Mtb FBA inh: 3; CCHF vOTU inh: 2

How did CCOC(=O)[C@]12Cc3c(cc(OC)c(OC)c3OC)[C@H]1N(C1CCCCC1)C(=O)c1cc(OC)ccc12 do in these assays?
CCHF vOTU inh: 2

Results for COC(=O)C1CN(Cc2cn(Cc3ccc(OC)cc3)nn2)CCS(=O)(=O)N1Cc1ccc(C)cc1 (stereo not given) ?
CCHF vOTU inh: -3

What do the screens show for `COc1ccc(-c2cnnc(N/N=C/c3ccc(O)c(O)c3)n2)cc1`?
RecA splice inh: 1; GDH-TPI counter-1: 16; Mtb FBA inh: 0; CCHF vOTU inh: 6

Results for Cc1ccc(C(=O)NCC(=O)Nc2ccc(Cl)cc2)s1 ?
GDH-TPI counter-1: 6; Mtb FBA inh: -1; CCHF vOTU inh: 6

What do the screens show for `CCN(CC)c1ccc(C=Nn2c(-c3ccc(F)cc3)n[nH]c2=S)c(O)c1`?
CCHF vOTU inh: 24

What do the screens show for `Cc1[nH]nc2c1C(c1ccsc1)C1=C(CC(C)(C)CC1=O)N2` (stereo not given)?
RecA splice inh: -5; GDH-TPI counter-1: 23; Mtb FBA inh: 55*; CCHF vOTU inh: -14; Mtb FBA inh conf: 51*; GDH-TPI counter-2: 38*

Results for NS(=O)(=O)c1ccc(NC(=O)c2cccc3cc4ccccc4nc23)cc1 ?
GDH-TPI counter-1: 7; Mtb FBA inh: 0; CCHF vOTU inh: 1

How did CCOc1ccc(-c2nc(C#N)c(NC3CC3)o2)cc1 do in these assays?
RecA splice inh: 2; GDH-TPI counter-1: 8; Mtb FBA inh: 96*; Mtb FBA inh conf: -3; GDH-TPI counter-2: -7

How did O=C(CCc1ccccc1)NC(=S)Nc1ccccc1Br do in these assays?
RecA splice inh: 7; GDH-TPI counter-1: 8; Mtb FBA inh: -4; CCHF vOTU inh: 5

Results for CCCN1C=CC(=C/C=C(\C#N)C(=O)OCC)C=C1 ?
RecA splice inh: -10

How did NC(=O)c1c(NC(=O)C(=O)N2CCOCC2)sc2c1CCCC2 do in these assays?
RecA splice inh: -3; GDH-TPI counter-1: 20; Mtb FBA inh: -4; CCHF vOTU inh: 14

Results for CC(C)(C(=O)N1CCC1(C)C(=O)NS(=O)(=O)c1ccc(Cl)s1)c1ccccc1 (stereo not given) ?
GDH-TPI counter-1: 14; Mtb FBA inh: -2; CCHF vOTU inh: 1

How did COc1ccc(-c2cc(C(=O)NCC(c3ccco3)N(C)C)c3ccccc3n2)cc1OC (stereo not given) do in these assays?
RecA splice inh: -2; GDH-TPI counter-1: 17; Mtb FBA inh: 2; CCHF vOTU inh: 1

What do the screens show for `O=c1ccc2ccccc2n1Cc1cccc(F)c1`?
RecA splice inh: 2; GDH-TPI counter-1: 11; Mtb FBA inh: 2; CCHF vOTU inh: 4

Screening data from PubChem.
